Assay outcomes as filed in PubChem BioAssay.
HCV inhibitor: HCV inhibition. Huh7.5.1 HCVcc-Cre infection, luciferase reporter, 44 h. Potency, µM (titrated, usually from 41.8 µM), for the others: at the top dose activity change, negative = inhibition, hits mostly inhibitors. hit rate 3.4% among 340,000; note: potency is the fitted concentration of half-maximal effect; % is set by controls: 0 for no effect and ±100 for the full control effect
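Cells seeded at 1,000/well and cultured 4 h, then compounds added followed by HCVcc-Cre virus (~0.5 moi). After 44 h further culture, luciferase substrate was added, plates held 15 min at room temperature, and luminescence read for 15 sec.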
Shiga toxin inh: blocks Shiga toxin action in Vero cells; inhibition, % at 38.7 µM; AID 2315; Vero cells, Shiga toxin protein synthesis inhibition reporter; hit rate 9.2% among 290,000; in the data active = inhibition mostly above about 28%, no sharp cut-off; inactive = mostly below about 43%; note: 0% is about no effect
Pf growth 96h: inhibits malaria parasite growth, 96 h. P. falciparum luciferase reporter growth, 96 h. Potency, µM (series often up to 28.7 µM), for the others: at the top dose activity change, negative = inhibition, actives largely listed as inhibitors. AID 504834. hit rate 6.9% among 320,000; note: potency is the fitted concentration of half-maximal effect; % is set by controls: 0 for no effect and ±100 for the full control effect
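Readout is luminescence from an integrated firefly luciferase in P. falciparum. Red cells, 2% hematocrit and 0.05% parasitemia final, were cultured with compound through two parasite generations (96 hours) at 37 C, 5% CO2.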
Cycloheximide cs: affects cycloheximide protein synthesis inhibition readout, counter-screen; AID 2314; max response, %; hit rate 12% among 300,000; cell reporter, cycloheximide protein synthesis inhibition counterscreen; in the data active = max response mostly above about 13%, no sharp cut-off; inactive = mostly below about 14%; note: read at 38.3 µM for the half of the compounds with a filed dose; 0% is about no effect
HCMV antiviral: blocks human cytomegalovirus replication; HFF cells, HCMV-luciferase reporter, 72 h; active compounds read low; activity change, negative = inhibition, % at 57.5 µM; hit rate 4.5% among 410,000; in the data active = activity change below about -60%; inconclusive = no clear call, values can overlap the other calls; inactive = above about -39%; note: % is set by controls: 0 for no effect and ±100 for the full control effect
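Two-dose cell screen: HFF monolayers treated with compounds and infected with luciferase-expressing HCMV at 1 PFU/cell, 72 h at 37C, then lysed for luciferase measurement.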
Pf growth 48h: inhibits P. falciparum growth in the first generation, 48 h; P. falciparum luciferase growth in erythrocytes, 48 h; Potency, µM (titrated, usually from 28.7 µM), for the others: top-dose activity change, negative = inhibition, hits mostly inhibitors; hit rate 5.9% among 310,000; note: potency is the fitted concentration of half-maximal effect; % is set by controls: 0 for no effect and ±100 for the full control effect
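First compound was added to culture medium, then infected red cells at 0.1% parasitemia and 2% hematocrit (final). After incubation at 37 C under 5% CO2, luciferase detection reagent was dispensed and light output recorded.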
* hit, by the source's call; ? = inconclusive; nt = not tested or not shown. Rows were chosen to be rich in hits. Some 21% of all compounds tested hit in one or more screens of this group. Unless noted, calls come from the whole dose curve; as a rule, active = well fitted inhibition curve with a large enough effect; inconclusive = small, poorly fitted or top-dose-only effect, or another doubt; inactive = no such curve, though single readings can be large or run the other way.

SMILES	HCV inhibitor	Shiga toxin inh	Pf growth 96h	Cycloheximide cs	HCMV antiviral	Pf growth 48h
O=C(N/N=C\c1ccc([N+](=O)[O-])o1)c1cncc(Br)c1	22µM*	-22	?	-3	-83*	?
Cc1ccc(S(=O)(=O)N(C)C)cc1NC(=S)NC(C)CCC(C)C (stereo not given)	?	12	-29%	-4	7	-7%
COc1ccc(C(=O)NC(=S)Nc2cc(C)ccn2)cc1[N+](=O)[O-]	-7%	-8	4.7µM*	7	89	31%
O=C(COC(=O)c1ccc(O)cc1O)c1ccc2c(c1)OCO2	1%	92*	-11%	76*	4	32%
CN(C)c1ccc(C2Nc3ccccc3C(=O)N2CCCN2CCOCC2)cc1 (stereo not given)	7%	43*	?	31*	9	?
Nc1c(C(=O)NCc2ccco2)c2nc3ccccc3nc2n1CCc1ccccc1F	?	-5	nt	12	?	10µM*
COc1cc(CC(=O)NCc2ccc3c(c2)OCO3)cc(OC)c1OC	2%	1	nt	0	-25	-21%
Cc1ccc2ccc3cc(C(=O)N4CCN(c5ccccc5)CC4)nc3c2[nH]1	nt	nt	nt	nt	-31	nt
O=c1cc(CSc2ccc(Cl)cc2)nc(-c2ccccc2)[nH]1	19%	-6	-3%	13	-35	-10%
CC(C)c1nc2cc(C(=O)N(C)C3CCOCC3)ccc2o1	-5%	42*	73%	37*	55	33%
O=C(O)C(=Cc1ccc([N+](=O)[O-])cc1)c1ccccc1	nt	nt	nt	nt	13	nt
C=CCN1CCc2cc(O)c(O)cc2C(c2ccccc2)C1 (stereo not given)	-24%	nt	?	nt	27	12µM*
CN(C)c1ccc(-c2ccnc3c2CC(C)(C(=O)Nc2ccc(F)c(Cl)c2)O3)cc1 (stereo not given)	nt	nt	nt	nt	19	nt
Cc1cccc(-c2noc(-c3ccc4c(c3)OCO4)n2)c1	4%	-5	-20%	-2	-27	14%
Cc1ccc(C)c(S(=O)(=O)NCCC(=O)N2CCCC(C(N)=O)C2)c1 (stereo not given)	6%	nt	13%	nt	-83*	-6%
COc1ccc(CCN(C)C2CCCN(S(=O)(=O)N(C)C)C2)cc1OC (stereo not given)	-1%	nt	nt	nt	15	nt
COc1ccc(-n2c(N)c(C(=O)NCc3ccco3)c3nc4ccccc4nc32)c(OC)c1	?	-3	?	-2	-11	?
COc1ccc(C(=O)N2CCN(CCNC(=O)C(=O)Nc3ccc(F)cc3)CC2)cc1OC	-14%	31	21%	1	11	18%
CCOc1ccccc1OCCCC(=O)N1CCN(S(=O)(=O)c2cc(F)ccc2F)CC1	-14%	nt	nt	nt	-23	nt
CCOc1ccc(N(CC(=O)Nc2cccc(F)c2)S(=O)(=O)c2c(C)noc2C)cc1	-17%	18	19%	-1	-15	nt
O=[N+]([O-])c1ccc(OCc2n[nH]c(=S)n2-c2ccccc2)cc1	-19%	-12	-18%	-4	-13	3%
CCn1c(CCCNC(=O)c2ccco2)nc2ccccc21	1%	-6	13%	-5	7	-25%
Cc1cccc(-n2c(CN3C(=O)c4ccccc4C3=O)nc3ccccc3c2=O)n1	19%	nt	nt	nt	8	nt
Cc1cc(OC(C)C(=O)NCc2ccncc2)c2c(C)c(C)c(=O)oc2c1 (stereo not given)	?	-7	-14%	-4	1	-6%
COc1ccc(S(=O)(=O)N2CCN(c3ncccn3)CC2)cc1OC	34%	nt	?	8	-4	-30%
SMILES	HCV inhibitor	Shiga toxin inh	Pf growth 96h	Cycloheximide cs	HCMV antiviral	Pf growth 48h
CSc1nc(/C=C2\C=Nc3ccccc32)c(O)n1C	?	117*	32%	17*	217	?
COc1ccc(-c2cc(CCCC(=O)N3CCN(c4ccc(OC)cc4)CC3)no2)cc1	11µM*	-13	?	-3	-22	nt
COc1ccc(N2CCN(C(=O)c3ccc(C)c(NC(=O)C4=C(C)OCCS4)c3)CC2)cc1	5%	-11	?	-7	-17	?
CC(C)(C)c1ccc(OCC(=O)Nc2ccncc2)c(Br)c1	-20%	100*	?	31*	13	27%
O=C(NCc1ccccc1)/C(=C\c1ccccc1)NC(=O)c1ccco1	-3%	-6	26%	1	-27	8%
CCc1ccccc1NC(=O)c1cccc(NC(=O)/C=C/c2ccco2)c1	?	105*	4%	69*	-34	34%
Cc1cc(C)cc(-n2c(SCC(=O)Nc3ccccc3F)nc3c(oc4ccccc43)c2=O)c1	nt	nt	nt	nt	-7	nt
CCCCN(CC)CCNC(=O)c1cc2c(C)nc3ccccc3c2o1	6.3µM*	5	11%	-1	?	?
CCOC(=O)c1c(C=O)c(C)n(Cc2ccccc2Cl)c1C	?	11	nt	10	-8	3.3µM*
Cc1ccc(-c2ccc(C#N)c(=O)n2CC(=O)N(C)C)cc1	-1%	-7	0%	-2	-70*	-25%
O=c1cccc2n1CC1CC2CN(Cc2cccc(Cl)c2Cl)C1 (stereo not given)	?	8	nt	-6	?	4.7µM*
CCN(CC)CCN1C(=O)c2ccccc2NC1c1ccc(Br)cc1 (stereo not given)	-13%	-29	13µM*	-17	-11	1µM*
COc1cccc(NC(=O)CC2Nc3cc(C)c(C)cc3NC2=O)c1 (stereo not given)	nt	nt	nt	nt	-19	nt
O=C(C1CCN(Cc2ccccc2)CC1)N1CCN(C/C=C/c2ccccc2)CC1	?	-8	-13%	-2	-33	-25%
CN(Cc1c[nH]c2ccccc12)C1CCCCC1	-28%	-12	1%	-5	-94*	-16%
O=S(=O)(c1ccccc1)N1CCN(C(=S)NCc2ccccc2)CC1	27%	-12	2.1µM*	2	16	2.6µM*
CN(C)c1cccc(C(=O)NCc2ccccc2Cl)c1	0%	45	7%	19*	-27	24%
COc1ccc(-n2c(-c3ccco3)nc3c(cnn3-c3ccccc3C)c2=O)cc1	-6%	-5	?	-3	?	?
COc1cc(NC(=O)c2cnc(N)o2)cc(C(=O)Nc2cccc(C(F)(F)F)c2)c1	?	-4	13µM*	-3	?	10µM*
Oc1ccc(COc2cccc3ccccc23)c2cccnc12	nt	nt	5.2µM*	nt	nt	2.6µM*
O=C(c1ccco1)N1CCN(Cc2ccccc2F)CC1	14%	1	-48%	9	157	425%
O=C(NC(=S)Nc1ccccc1Br)C1CCC1	?	50*	?	43*	-3	-16%
COc1ccc(C(=O)NCC(c2ccc(Cl)cc2)N2CCCCC2)cc1 (stereo not given)	nt	nt	nt	nt	8	nt
Cc1ccccc1CC1(CO)CCCN(C(=O)c2ccccc2Cl)C1 (stereo not given)	1%	44	9.3µM*	-2	?	-3%
Cc1ccc(-n2nc3ccc(NC(=O)/C=C/c4ccco4)cc3n2)cc1	?	74*	4%	22*	37	69%
O=c1ccc2ccccc2c2ccccc12	nt	nt	nt	nt	-99*	nt
COc1ccc(CNc2ccc3cc(S(=O)(=O)N4CCCCC4)ccc3n2)cc1	nt	nt	nt	nt	-27	nt
Cc1ccccc1N=C/C=C1/C=C(c2ccccc2)OC(C)(C)O1	-22%	-49	?	8	41	?
